# System: PXR homodimer (NR concentration 270 nM)
# Experiment: PBM binding z-score (relative to random genomic background probes); higher = stronger binding; sequences stand for … in GC…GCGATTGACAGCGTAGAATGAAGG
# Method in brief: (§1)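 Random background probes are the reference for binding z-scores. These scores derive from regression-normalized fluorescence on custom Agilent 4×180K protein-binding microarrays incubated 1 h with ligand-free nuclear receptor dimers. Binding was detected with antibodies against each partner (one per run).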
row,Sequence,PBM binding z-score
1,CTCCAAAGGTCGTGCTCAGGTGAGTATACCAAAC,0.561
2,TAGCCAAGGTCATGGGCCAGTATACCACGCGAAC,0.572
3,CGAACTACGTCAGAACAGGACAGTGAAGGATGAT,-0.0465
4,ATATGTTGGTTATCGGGTCATTCAGTTTGCGCAT,7.6
5,ACAGACAGGTTATGAAGGTAACTCAGGCTATCAT,0.271
6,CCGACTGGGGCAGAAAGGATACCATACCATCCGG,-0.394
7,TCACGGAGGACACGAAAGGTCAGAGCTCGACATC,0.408
8,TGTCAAAGTTCAAAGGCAACGTAAGTATCCACAC,2.97
9,CCTCGCAGGCCAATCTGGGTCACTCAAGGCTTGA,-0.402
10,GCGACTGGGGCATCAGCAGGTTACCATTACTTAA,-0.395
11,TAGCCTAGGTCATGGGCCAGTATCCCACGCGAAC,-0.353
12,TCATATAGGTAAAAGGTGAAATTCGGTGTGGTAA,1.11
13,CCTATTAGATGACCATAAGGGCAACCGAAGCTCG,0.912
14,AGAACGAGGGCACGCTGAGTTGGTAGCAGAGTAG,-0.377
15,AGCACGAGGGCAATGAGTTGATAGCACGGGTGGC,5.64
16,CCGACTGGGGCATAAAGTTACCATAAGCCAGCCC,-0.245
17,CGAACTAGGTCATCCAGGACAGTAAATACATTGA,1.3
18,ATCTCTAGGTGAAGATAGTTCAGTGAATGCAAAT,0.667
19,ACTATTAGTTGACTTGGGGCAACCGATACGACGC,0.385
20,TAGCTTAGGTCATTGGGCCAGTATAGTACGCATC,0.132

row,Sequence,PBM binding z-score
1,AGAATGCGGTTATTAAGATCAGGGAATTGCGGTC,0.0419
2,TCTTGTAGATAAGCAGGTTAAGAAAGCTGGCCAA,-0.278
3,GCATATAGGTAATACAAGGTGAAAGTTCGATTGT,0.639
4,GATACAGGGTCAAGGCCAGACTACGCGTATTGAT,0.191
5,TCGGCTAGGTCAGTTGGTCAGCTAACGAGCTGCC,-0.113
6,AGTAAAAGTTCAGGACGAGGTAACGTAAAGCACG,1.45
7,AGAACGAGGGCAATGAGTTGATAACACGGGTGGC,4.8
8,TGAATGAGGTTATAAGCTCAGGGAACGTTGCAAA,-0.553
9,TCTATTAGTTGATTAGGGCATCCGAAACAGCGGA,0.652
10,ATATGTAGGTTAAGGGTAATTCAGGTTGGTTCGC,1.44
11,CAAACTAGGTCACAGAGGTCAAATTCCGTGCGTA,12.3
12,CGAACGAGGGCATGAGTGGATAGCAAATGCCGAT,-0.305
13,CCGAGTAGGTTATGGGGCATTCCGGCAACGGTGA,-0.17
14,CGTCCCAGGTCATAGGAGGTCAGTGAAGACAGAT,2.57
15,TTACCAAGTTGAAGGTCGTTGATCCCTCTGTAGA,0.298
16,GCACCAAGGTGAATAGGTCGTTGATGAGTAGGCG,-0.261
17,ATCGAAAGGTCGTGAGGTGAGTAGACAGAAAGGC,0.328
18,CGAACTAGGTGATCCAGGACAGTGAATACATTGA,0.369
19,TCTTGTAGATTAACAGGAGGTTAAGAAAGATCGA,0.157
20,AGAATGAGGTTATTAATATCAGGGAATTGCGGTC,0.447

# System: RARa:RXR (NR concentration 270 nM, RXRa partner concentration 90 nM)
# Experiment: as above
# Method in brief: as §1
row,Sequence,PBM binding z-score
1,CTCCAAAGGTCGTGCTCAGGTGAGTATACCAAAC,4.78
2,TAGCCAAGGTCATGGGCCAGTATACCACGCGAAC,4.73
3,CGAACTACGTCAGAACAGGACAGTGAAGGATGAT,-0.592
4,ATATGTTGGTTATCGGGTCATTCAGTTTGCGCAT,3.19
5,ACAGACAGGTTATGAAGGTAACTCAGGCTATCAT,0.863
6,CCGACTGGGGCAGAAAGGATACCATACCATCCGG,-1.06
7,TCACGGAGGACACGAAAGGTCAGAGCTCGACATC,4.8
8,TGTCAAAGTTCAAAGGCAACGTAAGTATCCACAC,3.97
9,CCTCGCAGGCCAATCTGGGTCACTCAAGGCTTGA,1.75
10,GCGACTGGGGCATCAGCAGGTTACCATTACTTAA,0.221
11,TAGCCTAGGTCATGGGCCAGTATCCCACGCGAAC,2.55
12,TCATATAGGTAAAAGGTGAAATTCGGTGTGGTAA,2.81
13,CCTATTAGATGACCATAAGGGCAACCGAAGCTCG,0.938
14,AGAACGAGGGCACGCTGAGTTGGTAGCAGAGTAG,0.517
15,AGCACGAGGGCAATGAGTTGATAGCACGGGTGGC,0.00535
16,CCGACTGGGGCATAAAGTTACCATAAGCCAGCCC,-0.613
17,CGAACTAGGTCATCCAGGACAGTAAATACATTGA,2.69
18,ATCTCTAGGTGAAGATAGTTCAGTGAATGCAAAT,0.801
19,ACTATTAGTTGACTTGGGGCAACCGATACGACGC,0.245
20,TAGCTTAGGTCATTGGGCCAGTATAGTACGCATC,2.53

row,Sequence,PBM binding z-score
1,AGAATGCGGTTATTAAGATCAGGGAATTGCGGTC,-0.457
2,TCTTGTAGATAAGCAGGTTAAGAAAGCTGGCCAA,0.402
3,GCATATAGGTAATACAAGGTGAAAGTTCGATTGT,2.6
4,GATACAGGGTCAAGGCCAGACTACGCGTATTGAT,4.98
5,TCGGCTAGGTCAGTTGGTCAGCTAACGAGCTGCC,0.266
6,AGTAAAAGTTCAGGACGAGGTAACGTAAAGCACG,2.39
7,AGAACGAGGGCAATGAGTTGATAACACGGGTGGC,0.19
8,TGAATGAGGTTATAAGCTCAGGGAACGTTGCAAA,1.26
9,TCTATTAGTTGATTAGGGCATCCGAAACAGCGGA,0.754
10,ATATGTAGGTTAAGGGTAATTCAGGTTGGTTCGC,1.63
11,CAAACTAGGTCACAGAGGTCAAATTCCGTGCGTA,7.83
12,CGAACGAGGGCATGAGTGGATAGCAAATGCCGAT,0.373
13,CCGAGTAGGTTATGGGGCATTCCGGCAACGGTGA,0.0767
14,CGTCCCAGGTCATAGGAGGTCAGTGAAGACAGAT,4.89
15,TTACCAAGTTGAAGGTCGTTGATCCCTCTGTAGA,1.21
16,GCACCAAGGTGAATAGGTCGTTGATGAGTAGGCG,1.6
17,ATCGAAAGGTCGTGAGGTGAGTAGACAGAAAGGC,4.15
18,CGAACTAGGTGATCCAGGACAGTGAATACATTGA,0.202
19,TCTTGTAGATTAACAGGAGGTTAAGAAAGATCGA,1.25
20,AGAATGAGGTTATTAATATCAGGGAATTGCGGTC,1.32

# — the supplement of paper PMC6555819
